From PubChem BioAssay (NCI) come the findings set out here.

The structures appear in SMILES notation. Compounds without any hit were thinned out: in the full panel of roughly 79,000, 15% have a hit. Active and inactive are the calls of the source. No stated cut-off is given here; in the data, active means growth inhibition above about 70%; inactive means the rest.

The assay is described as follows: NCI Yeast Anticancer Drug Screen. Data for the mec2-1 strain (AID 157). The note with it: S. cerevisiae mec2-1 strain, at 50.0 µM, active compounds read high. Put shortly:
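Vehicle-treated cultures served as reference for growth inhibition of compound-exposed mec2-1 yeast.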
Turning to `COc1cccc(NC(=O)CC(=O)NN2C(=O)/C(=C/c3ccc(N(CCC#N)CCC#N)cc3)N=C2c2cc([N+](=O)[O-])ccc2Cl)c1`, the growth inhibition was -5.05% (inactive).
The value for `CC(C)(C)[Si](C)(C)OCCc1ccccc1C1CC2(S(=O)(=O)c3ccccc3)ON1CC2S(=O)(=O)c1ccccc1` (stereo not drawn) was -1.7% (inactive); that for `Nc1ccc(N2N=C(N3CCCC3)CC2=O)cc1` was -48.8% (inactive); that for `OCc1ccc2ccccc2n1` was -1.2% (inactive).
Turning to `COc1ccc(CCNC(=S)N/C=C(\C#N)S(=O)(=O)c2ccc(C)cc2)cc1OC`, the growth inhibition was -0.6% (inactive).
As for `O=C(/C=C\c1ccc(Cl)cc1)OCCCCOC(=O)/C=C/c1ccc(Cl)cc1`, the figure is 3.15% (inactive); as for `Oc1ccccc1/C=N/Nc1nc(N/N=C/c2ccccc2O)nc(N/N=C/c2ccccc2O)n1`, 20.5% (inactive).
As for `CC(C)CCCC(C)C1CCC2C3CC=C4CC(OC5CCC6(C)C(=CCC7C6CCC6(C)C(C(C)CCCC(C)C)CCC76)C5)CCC4(C)C3CCC12C` (stereo not drawn), the figure is -12.8% (inactive).
`COc1ccc(N2C(=O)[C@@H]3[C@H](C2=O)c2[nH]c4ccccc4c2C2CCC(C(C)(C)C)C[C@@H]23)cc1` (stereo partly drawn): the growth inhibition is 4.1% (inactive).
The value for `C=CCC1(C(C)C(O)c2cc(OC)c(OC)c(OC)c2)CC(O)C=CC12OCCO2` (stereo not drawn) was -17.3% (inactive).
With `CCOc1ccc(N2C(=O)C(=O)C(C#N)(c3nc4ccccc4o3)C(=O)C2=O)cc1`, the growth inhibition is 33.7% (inactive).
As for `CC(=O)c1ccc(N2CCCCC2)cc1`, the figure is -12.2% (inactive); as for `CCOC(=O)c1ccc(Nc2cnc3ccc(C(F)(F)F)cc3n2)cc1`, -2.35% (inactive).
